activity, negative = inhibition and AC50 data for 85 molecules are collected here from PubChem BioAssay AID1851 (National Center for Advancing Translational Sciences (NCATS), 2009).

Several values for one entry are separate records, joined by “and”; a condition that tells them apart may be missing. Equal entries are not always repeated. Hit rate of the full screen: of about 16,000 compounds, about 4,000 (25%) were called active. Another 26% or so got no clear call; they are omitted. Calls come from the whole dose curve; as a rule, active = well fitted curve in the direction sought with a large enough effect; inconclusive = small, poorly fitted or top-dose-only effect, or effect the other way; inactive = no such curve, though single readings can be large or run the other way. A selection follows. Where a structure was tested more than once in an assay, its records may differ in their call.
% is set by controls: 0 for no effect and ±100 for the full control effect.

The target of this test is Cytochrome P450 2C9 (Homo sapiens) (UniProt P11712). The test is described as follows: Cytochrome panel assay with activity outcomes. Particulars: recombinant CYP, pro-luciferin dealkylation, luminescence, p450-cyp2c9; series mostly up to 57.1 µM.
Chain of Cytochrome P450 2C9 (Homo sapiens) (P11712 whole entry, looked up): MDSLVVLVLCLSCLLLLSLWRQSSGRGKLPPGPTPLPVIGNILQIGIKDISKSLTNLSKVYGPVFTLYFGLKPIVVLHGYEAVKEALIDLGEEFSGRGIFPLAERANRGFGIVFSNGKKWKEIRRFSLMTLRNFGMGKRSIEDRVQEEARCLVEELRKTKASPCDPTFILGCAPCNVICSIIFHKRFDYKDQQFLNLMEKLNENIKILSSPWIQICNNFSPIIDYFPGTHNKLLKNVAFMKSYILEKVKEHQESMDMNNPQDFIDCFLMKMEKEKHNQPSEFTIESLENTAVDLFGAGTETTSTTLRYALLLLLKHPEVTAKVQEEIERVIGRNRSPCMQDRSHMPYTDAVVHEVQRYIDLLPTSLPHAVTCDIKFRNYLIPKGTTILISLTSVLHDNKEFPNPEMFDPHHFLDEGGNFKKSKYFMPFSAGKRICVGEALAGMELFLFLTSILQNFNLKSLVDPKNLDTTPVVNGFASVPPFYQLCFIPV
For `CCOc1cc(CC(=O)N[C@@H](CC(C)C)c2ccccc2N2CCCCC2)ccc1C(=O)O`, the activity, negative = inhibition was -5.99% [at 25.6 µM] (inactive).
Take `CN(C/C=C\c1ccccc1)Cc1cccc2ccccc12`: the AC50 result was “inactive”.
For the molecule `Cc1cc([N+](=O)[O-])c(C)c(Br)c1C`, the activity, negative = inhibition was 20.3% [at 11.4 µM] (inactive).
Regarding `O=c1c(-c2ccccc2)nc2cnc(N3CCNCC3)nc2n1C1CC1`, the AC50 is 0.158 µM (active).
Regarding `CC(C)(CNC(=O)c1ccc([N+](=O)[O-])c(Cl)c1)CNC(=O)c1ccc([N+](=O)[O-])c(Cl)c1`, the concentration at half-maximal activity (AC50) is 0.891 µM (active).
On the same count and under the same terms, with `NC(=O)c1ccc(C2SCC(=O)N2Cc2ccccc2)cc1` (stereo not given) the figure was 12.6 µM (active).
For the molecule `COc1nc(Cl)nc(Cl)c1Cl` (tested in a mixture with another compound), the activity, negative = inhibition was -7.53% [at 11.4 µM] (inactive).
For the molecule `N#Cc1ccc(-c2ccc(F)cc2)nc1Oc1ccc(Cl)c(Cl)c1`, the AC50 entry was “inactive”.
As for `CCC(=O)NNC(=O)CCC(=O)Nc1ccccc1`, the AC50 entry was “inactive”.
As for `COc1ccccc1CN1CCCC2(CCN(C(C)=O)CC2)C1`, the AC50 result is “inactive”.
Regarding `CCC(=O)NC(=S)N1CCN(c2ccc([N+](=O)[O-])cc2Cl)CC1`, the AC50 result was “inactive”.
For the molecule `C[C@H](N)C(=O)O`, the AC50 result was “inactive”.
For `O=c1c2c(-c3ccc(Cl)cc3)csc2nc2n1CCC2`, the AC50 is 14.1 µM (active).
As to `CC1(C)C(=O)C(c2ccccc2)=C2CN3C(=O)N(CCc4ccccc4)C(=O)C3(Cc3ccc(C(F)(F)F)cc3)C=C21` (stereo not given), the AC50 result is “inactive”.
Consider `Nc1ccc(-c2sc(N)nc2-c2ccccc2)cc1`, for which the AC50 is 28.2 µM (active).
With `O=S(=O)(c1cccc(C(F)(F)F)c1)N1CCC(c2cc(-c3cccc4ccccc34)n[nH]2)CC1`, the AC50 result is “inactive”.
On to `c1ccc2c(c1)ncn2Cc1nnc2sc(-c3ccc4c(c3)OCO4)nn12`, for which the concentration at half-maximal activity (AC50) is 3.16 µM (active).
Take `COc1ccccc1-c1nc(NCCN2CCOCC2)c2ccccc2n1`: the activity, negative = inhibition was 14% [at 2.29 µM] (inactive).
Still for that read-out and setting: under `Cc1cc(C2(c3cc(C)c(O)c(C(=O)O)c3)OS(=O)(=O)c3ccccc32)cc(C(=O)O)c1O` stands 14.9% [at 11.4 µM] (inactive).
For `CCOc1ccc(N(C(=O)/C=C/C(=O)Nc2cc(C)on2)C(C(=O)NC2CCCC2)c2ccccc2C)cc1` (stereo not given), the AC50 is 3.16 µM (active).
Still for that read-out and setting: under `COc1ccc(Nc2nnc(-c3ccc(N4CCOCC4)c([N+](=O)[O-])c3)c3ccccc23)cc1` stands 3.16 µM (active); under `COc1ccc(C[C@H](N)C(=O)N[C@@H]2[C@H](O)[C@H](n3cnc4c(N(C)C)ncnc43)O[C@@H]2CO)cc1`, “inactive”.
On the same count and under the same terms, with `Cc1ccc(CN2CC34C=CC(O3)C(C(=O)NCc3ccco3)C4C2=O)cc1` (stereo not given) the entry was “inactive”; with `CCCCN1C(=O)C(NC(=O)C2CC2)(C(F)(F)F)C2=C1CC(C)(C)CC2=O` (stereo not given), 6.31 µM (active); with `CN1CCC(=NNC(=O)CSCc2ccccc2)CC1`, “inactive”.
`N#CCCn1c(=O)c(-c2ccccc2)nc2cnc(OCc3ccccc3)nc21`: the AC50 was 12.6 µM (active).
On the same count and under the same terms, with `O=C(Nc1ccn(Cc2ccccc2F)n1)c1ccc(COc2cc(Cl)ccc2Cl)o1` the figure was 0.447 µM (active); with `CNC[C@H](O)[C@H](O)[C@H](O)[C@H](O)CO`, “inactive”.
As to `NS(=O)(=O)c1cc(C(=O)O)c(Cl)c([N+](=O)[O-])c1Cl`, the activity, negative = inhibition is 8.24% [at 11.4 µM] (inactive).
As for `Cc1ccc(C)c(N/C(N)=N/c2nc(C)cc(C)n2)c1`, the AC50 entry was “inactive”.
On the same count and under the same terms, with `CCN(CC)c1ccc(N2C(=O)/C(=C/c3cccnc3)SC2=S)cc1` the entry was “inactive”; with `Cc1cccc(CNc2ncnc3ccc(-c4ccc5c(c4)OCO5)cc23)c1`, 0.316 µM (active); with `CC(=O)OCC(=O)[C@@]1(O)CC[C@@H]2[C@H]3CCC4=CC(=O)C=C[C@]4(C)[C@]3(F)[C@@H](O)C[C@@]21C`, “inactive”.
For `CN(C)C(=O)c1ccc(-c2ccc3ncnc(Nc4ccc(F)cc4)c3c2)cc1`, the activity, negative = inhibition was 6.1% [at 2.29 µM] (inactive).
Regarding `CCC[C@@H]1O[C@@H]2C[C@@H]3[C@H]4CCC5=CC(=O)C=C[C@@]5(C)[C@H]4[C@H](O)C[C@@]3(C)[C@@]2(C(=O)CO)O1`, the AC50 result was “inactive”.
Consider `CCC(=O)c1ccc(OCC(O)CN2CCCCC2)cc1` (stereo not given), for which the AC50 result is “inactive”.
Take `Cc1cnc(CNc2ncnc3ccc(-c4ccc(N(C)C)cc4)cc23)cn1`: the activity, negative = inhibition was -3.84% [at 2.29 µM] (inactive).
Same read-out and setting: under `COc1ccc(COC(=O)N/N=C2/C[C@@H](O)[C@@H](O)[C@@H]3[C@@H]4C(=O)N(c5cccc(Oc6ccccc6)c5)C(=O)[C@H]4CC[C@@H]23)cc1` stands -7.36% [at 11.4 µM] (inactive).
Turning to `O=C(NCc1ccccc1)c1cccc(COc2cccc(Cl)c2)c1`, the AC50 is 17.8 µM (active).
In the case of `C[N+]1(CCC(=O)c2ccco2)CC2CCC(CC2)C1` (stereo not given), the activity, negative = inhibition is 6.14% [at 11.4 µM] (inactive).
On to `Clc1ccc(Sc2cc(N3CCOCC3)nc(-c3ccccc3)n2)cc1`, for which the half-maximal activity concentration (AC50) was 10 µM (active).
For `N#Cc1c2n(c3c(=S)nc[nH]c13)CCCCC2`, the AC50 was 17.8 µM (active).
With `S=C(Nc1ccccc1)N1CCCCC1`, the AC50 result is “inactive”.
As to `COc1ccc(/C(O)=C2/C(=O)C(=O)N(CCCC(=O)O)C2c2ccc(OC)cc2)cc1` (stereo not given), the AC50 result was “inactive”.
As for `COc1ccc(C(=O)N/N=C2/SCC(=O)N2Cc2ccc3c(c2)OCO3)cc1OC`, the AC50 is 14.1 µM (active).
Still for that read-out and setting: under `CN1CCCC[C@@H]1CCN1c2ccccc2Sc2ccc(S(C)=O)cc21` (stereo not given in full) stands “inactive”; under `COCCn1c(=O)c(-c2cn(C)c3ccccc23)nc2cnc(Oc3ccc(OC)cc3)nc21`, “inactive”.
On to `Cc1c2c(nc3c(C(=O)NC4CCCC4)cnn13)CCCC2`, for which the AC50 entry was “inactive”.
Consider `COCCn1c(=O)[nH]c2cc(C(=O)N3CCN(c4ccccc4OC)CC3)ccc2c1=O`, for which the AC50 is 7.94 µM (active).
Regarding `CC1CCN(C(NC(=O)c2ccco2)C(=O)c2ccccc2)CC1` (stereo not given), the AC50 is 2.51 µM (active).
Turning to `O=C(O)c1c(Cl)c(Cl)c(Cl)c(Cl)c1C(=O)Nc1ccc2cn[nH]c2c1`, the AC50 is 0.0794 µM (active).
Same read-out and setting: with `CCOC(=O)C1=C(CSc2nc3ccccc3s2)NC(=O)NC1c1cccc([N+](=O)[O-])c1` (stereo not given) the figure was 3.98 µM (active); with `COc1ccc(C[C@@](C)(N)C(=O)O)cc1OC`, “inactive”; with `Cc1cc(C(=O)N/N=C/c2cccc(OC(=O)c3ccco3)c2)n[nH]1`, 11.2 µM (active).
Turning to `O=C1c2c(O)cc(O)cc2O[C@@H](c2ccc(O)c(O)c2)[C@H]1O`, the AC50 entry was “inactive”.
With `O=C(OC1CCN(c2ncc(C(F)(F)F)cc2Cl)CC1)c1ccccc1`, the AC50 was 10 µM (active).
On the same count and under the same terms, under `COc1ccc(S(=O)(=O)N2CC3C4C=CC(C4)C3C2)cc1` (stereo not given) stands 14.1 µM (active).
Same read-out and setting: with `COc1cc(OC)nc(NC(C)=O)n1` the entry was “inactive”.
As to `N[C@@H](C(=O)O)c1ccc(C(=O)O)c(C(=O)O)c1`, the AC50 was 12.6 µM (active) and inactive.
Regarding `CCOC(=O)c1c(NC(=O)Nc2ccccc2)sc(C)c1C`, the AC50 is 3.55 µM (active).
In the case of `Nc1ncnc2c1cnn2-c1ccccc1`, the AC50 result was “inactive”.
With `N=C1SCC(=O)N1c1nc(-c2ccccc2)cs1`, the AC50 entry was “inactive”.
With `CC(C)=CCC/C(C)=C/CO/N=C1/[C@H]2O[C@@H]2[C@@H](O)[C@H]2[C@H]1CCn1c(=O)n(-c3ccccc3)c(=O)n12`, the activity, negative = inhibition is 6.87% [at 11.4 µM] (inactive).
Take `Cc1c2cnccc2c(C)c2c1c1ccccc1n2CCOC(=O)c1ccccc1`: the AC50 is 3.16 µM (active).
As to `COc1ccc(C2C(C#N)=C(N)N(Nc3ccccc3)C3=C2C(=O)CC(C)(C)C3)cc1C` (stereo not given), the AC50 is 1.58 µM (active).
As for `Clc1ccc(Cl)c(SCCCN2CCNCC2)c1`, the activity, negative = inhibition is -3.39% [at 11.4 µM] (inactive).
On to `COc1ccc(N2CC(C(=O)Nc3cc(C)on3)CC2=O)cc1` (stereo not given), for which the AC50 is 14.1 µM (active).
As to `COc1cccc(-c2cc(C(=O)N/N=C/c3ccc(OC)c(COC(C)=O)c3)c3ccccc3n2)c1`, the AC50 was 0.398 µM (active).
For `C=CCN=C1CC(C)(C)CC(=O)/C1=C(/O)CCC(=O)OC`, the AC50 entry was “inactive”.
Turning to `c1ccc2c(N3CCOCC3)nc(-c3ccoc3)nc2c1`, the activity, negative = inhibition is 11.8% [at 2.29 µM] (inactive).
In the case of `CCc1c(C(C)O)oc2ccc3c(C)cc(=O)oc3c12` (stereo not given), the AC50 was 7.94 µM (active).
As to `C#C[C@]1(O)CC[C@@H]2[C@H]3CCc4cc(OC)ccc4[C@@H]3CC[C@@]21C`, the activity, negative = inhibition is -27.5% [at 25.6 µM] (inactive).
Take `CN(C)S(=O)(=O)Nc1ccccn1`: the activity, negative = inhibition is 0.0893% [at 11.4 µM] (inactive).
As to `CCN(CC)C(=O)Cn1cnc([N+](=O)[O-])n1`, the AC50 result was “inactive”.
Turning to `CCOC(=O)[C@@]12C[C@@H]1/C(=N/O)c1ccccc1O2`, the AC50 result was “inactive”.
Regarding `CCSC1=C(C#N)C2(CCCCC2)C(C#N)=C(N)N1`, the AC50 was 2.82 µM (active).
With `Cc1ccc(C(=O)Nc2ccc(Cc3ccncc3)cc2)cc1[N+](=O)[O-]`, the AC50 is 0.631 µM (active).
On to `Nc1ccc2[nH]cc(CCC(=O)O)c2c1`, for which the activity, negative = inhibition was -7.47% [at 11.4 µM] (inactive).
`C[C@H](O)[C@H](O)[C@@H]1CNc2nc(N)[nH]c(=O)c2N1`: the AC50 entry was “inactive”.
`O=[N+]([O-])c1cc(/C=N/O)ccc1SCc1ccccc1`: the AC50 result was “inactive”.
`CCN1C(=O)[C@H]2[C@@H]3[C@H](O)[C@H](O)CC(=O)[C@H]3CC[C@H]2C1=O`: the activity, negative = inhibition was 17.2% [at 11.4 µM] (inactive) and 0.779% [at 11.4 µM] (inactive).
As to `CN(C)Cc1ccccc1-c1nccc(NC2CC2)n1`, the activity, negative = inhibition was 5.88% [at 2.29 µM] (inactive).
On to `O=C(O)c1ccc(SSc2ccc(C(=O)O)cn2)nc1`, for which the AC50 is 1.58 µM (active).
In the case of `COCCNc1ccnc(-c2ccccc2CN(C)C)n1`, the activity, negative = inhibition was 0.0079% [at 2.29 µM] (inactive).
As for `O=Nc1c(O)n(Cc2ccc(Cl)cc2)c2ccccc12`, the half-maximal activity concentration (AC50) is 1.26 µM (active).
